# Data published in PubChem BioAssay (EPA / NIEHS).
# The source holds several records for some structures; these can differ, active in one and inactive in another. Activity calls are given as the source filed them. The calls were made as follows: active = hit-call score of the fitted dose curve at least 0.9, where 1 is the maximum; inactive = score below 0.9.
# Test: BSK_hDFCGF_Proliferation: Cell Proliferation Assessment in the BioMAP Diversity Plus: hDFCGF Assay (AID 2283059);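 also: curves fitted for both rise and fall of signal versus DMSO baseline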
# Conditions: primary human foreskin fibroblasts
# Method: BSK_hDFCGF is a cell-based, multiplexed-readout assay that uses foreskin fibroblast, a human skin primary cell, with measurements taken at 24 hours after chemical dosing in a 96-well plate.BSK_hDFCGF_Proliferation is an assay component measured in the BSK_hDFCGF assay. It measures […] related to cell proliferation using Sulforhodamine staining technology.Data from the assay component BSK_hDFCGF_Proliferation was analyzed into 1 assay endpoint. This assay endpoint, BSK_hDFCGF_Proliferation, was analyzed with bidirectional fitting relative to DMSO as the negative control and baseline of activity. Using a type of viability reporter, measures of total protein for gain or loss-of-signal activity can be used to understand the viability at the cellular-level. Furthermore, this assay endpoint can be referred to as a secondary readout, because this assay has produced multiple assay endpoints where this one serves a viability function. To generalize the intended target to other relatable targets, this assay endpoint is annotated to the cell cycle intended target family, where the subfamily is proliferation.
# The levels of cell surface (or secreted, indicated by the prefix "s") biomarker endpoints were measured by ELISA. Overt cytotoxicity to cells in confluent adherent cultures (all systems other than the BT system) was assessed by measuring total protein levels using sulforhodamine B (SRB) staining in parallel cultures at the time of biomarker measurements, indicated as SRB endpoints. For proliferation assays for adherent cell types, individual cell types are cultured at sub-confluence and relative cell numbers quantified by SRB staining at time points optimized for each system (48 h: 3C and CASM3C systems; 72 h: BT and HDF3CGF systems; 96 h: SAg system). SRB was performed by staining cells with 0.1% SRB after fixation with 10% TCA and reading wells at 560 nm.Viability and proliferation of PBMC (T cells) was quantified by Alamar Blue reduction for the SAg and BT systems. For PBMC viability (referred to as PBMC Cytotoxicity within the assay endpoint names), cells were plated (75,000/well in a 96-well plate) and then chemical samples added for 1 h before addition of activators, SEB and TSST-1 (20 ng/mL final concentration each). Cells were incubated for 90 h. Then, Alamar Blue (20 uL/well) (Invitrogen, Cat DAL1100) was added for 6 h, and the plates were read with a fluorescence microplate reader at 546/580 nm (excitation/emission). For PBMC proliferation, cells were plated and activated as above but incubated for only 16 h prior to addition of Alamar Blue. Plates were read after 6 h.
Structure (SMILES),outcome,AC50
ClC(Cl)(Cl)c1ccccc1,inactive,–
O=C(O)C(F)(F)OC(F)(F)C(F)(F)OC(F)(F)F,inactive,–
CC(C)(C)OOC(C)(C)C,inactive,–
OCC1CO1 (stereo not given),inactive,–
FC(F)(F)C(F)(C(F)(F)F)C(F)(F)C(F)(F)CC1CO1 (stereo not given),inactive,–
c1nc[nH]n1,inactive,–
CCCCN(CCCC)N=O,inactive,–
O=C(O)C(F)(F)C(F)(F)C(=O)O,inactive,0.22 µM (active)
c1ccc2c(c1)sc1ccccc12,inactive,–
CCCCC(CC)COP(=O)(Oc1ccccc1)Oc1ccccc1 (stereo not given),–,6.04 µM (active)
CC(Cl)CN(C)C (stereo not given),inactive,–
Cc1ccc2c(c1N)C(=O)c1ccccc1C2=O,inactive,–
c1ccc2c(c1)Nc1ccccc1S2,–,30.4 µM (active)
O=[N+]([O-])c1ccccc1,inactive,–
CC(C)(C)c1ccccc1OP(=O)(Oc1ccccc1)Oc1ccccc1,–,15.6 µM (active)
Cc1ccc([N+](=O)[O-])cc1C,inactive,–
CCC(C)(C)c1ccc(O)cc1,inactive,–
Nc1cc2c3c(c1)C(c1ccccc1)=N[C@@H](NC(=O)c1cccnc1)C(=O)N3CC2,inactive,–
O=S(=O)(F)C(F)(F)C(F)(F)C(F)(F)C(F)(F)C(F)(F)C(F)(F)C(F)(F)C(F)(F)F,inactive,–
O=P(OCC(Br)CBr)(OCC(Br)CBr)OCC(Br)CBr (stereo not given),inactive,–

Structure (SMILES),outcome,AC50
CCOc1ccc(C(C)(C)COCc2cccc(Oc3ccccc3)c2)cc1,inactive,–
Cc1c([N+](=O)[O-])cc2c(c1[N+](=O)[O-])C(C)(C)CC2(C)C,–,20 µM (active)
CC(Cc1ccc(OCC(=O)O)cc1)NCC(O)c1csc(C(F)(F)F)n1 (stereo not given),inactive,–
ClC(Cl)c1ccccc1,inactive,–
O=c1ssc(Cl)c1Cl,–,0.577 µM (active)
CSC(C)(C)C=NO,inactive,–
O=P1(N(CCCl)CCCl)NCCCO1 (stereo not given),inactive,–
CCNc1nc(Cl)nc(NC(C)(C)C)n1,inactive,–
C=CC(=O)OCC(CC)(COC(=O)C=C)COC(=O)C=C,–,0.795 µM (active)
O=C(O)C1C(C(=O)O)C2(Cl)C(Cl)=C(Cl)C1(Cl)C2(Cl)Cl (stereo not given),inactive,–
CCOP(=S)(OCC)SCS(=O)(=O)CC,inactive,–
CCOP(=S)(OCC)SCSc1ccc(Cl)cc1,inactive,–
CCOP(=S)(OCC)SCSCC,inactive,–
c1ccc(OP(Oc2ccccc2)Oc2ccccc2)cc1,inactive,–
Cc1ccc(N)cc1N,inactive,–
CC(O)C(F)(F)C(F)(F)F (stereo not given),inactive,–
CCOC(=O)c1ccccc1C(=O)OCC,inactive,–
ClC1=C(Cl)C2(Cl)C3C(Cl)C(Cl)CC3C1(Cl)C2(Cl)Cl (stereo not given),–,6.97 µM (active)
CN(C)C(=O)Cl,inactive,–
